{
  "source": "ChEMBL document CHEMBL3433997",
  "about": "“St. Jude Leishmania screening dataset” (2016)",
  "format_in_all_cases": "functional",
  "key": {"[1]": {"target": "Solute carrier family 2, facilitated glucose transporter member 1 (Homo sapiens) (UniProt P11166)", "sequence (P11166 whole entry)": "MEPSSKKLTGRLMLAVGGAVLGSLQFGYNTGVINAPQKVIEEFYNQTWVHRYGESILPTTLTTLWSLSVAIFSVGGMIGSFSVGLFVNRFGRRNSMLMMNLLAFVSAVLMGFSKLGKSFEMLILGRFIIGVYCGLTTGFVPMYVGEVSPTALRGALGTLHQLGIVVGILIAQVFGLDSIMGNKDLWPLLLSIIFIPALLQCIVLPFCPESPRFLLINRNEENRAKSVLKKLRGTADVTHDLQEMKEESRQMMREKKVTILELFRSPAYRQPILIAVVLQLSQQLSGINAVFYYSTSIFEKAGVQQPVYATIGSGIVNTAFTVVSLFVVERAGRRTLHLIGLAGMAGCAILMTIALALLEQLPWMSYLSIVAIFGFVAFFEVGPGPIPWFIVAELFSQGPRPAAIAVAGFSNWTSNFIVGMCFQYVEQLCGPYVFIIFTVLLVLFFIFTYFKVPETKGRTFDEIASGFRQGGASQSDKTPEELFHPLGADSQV", "assay": "ST_JUDE_LEISH: Cytotoxicity at 2uM final concentration against transgenic Leishmania Mexicana promastigotes LmGLUT1 that are glucose transport deficient and complemented with the human glucose transporter GLUT1. Activity is measured by DNA content using SYBR green in vitro"}, "[2]": {"target": "Hexose transporter 1 (Plasmodium falciparum) (UniProt O97467)", "assay": "ST_JUDE_LEISH: Cytotoxicity at 2uM final concentration against transgenic Leishmania Mexicana promastigotes LmPfHT that are glucose transport deficient and complemented with the Plasmodium falciparum hexose transporter. Activity is measured by DNA content using SYBR green in vitro"}, "[3]": {"target": "Glucose transporter (Leishmania mexicana) (UniProt O61059)", "assay": "ST_JUDE_LEISH: Cytotoxicity at 2uM final concentration against transgenic Leishmania Mexicana promastigotes LmGT2 that are glucose transport deficient and complemented with the L. Mexicana glucose transporter 2. Activity is measured by DNA content using SYBR green in vitro"}},
  "note": "Where “and” joins values, the source holds several entries; their conditions need not be identical. Equal values may be shown once.",
  "data": [
    {"compound": "CN(CCCc1c[nH]c2ccccc12)CCC1CCC(NC(=O)/C=C/c2ccc(Cl)c(Cl)c2)CC1", "note": "(stereo not drawn)", "values": [
      {"measurement": "inhibition", "setting": "[1]", "result": 3.61, "unit": "%"},
      {"measurement": "inhibition", "setting": "[2]", "result": 2.63, "unit": "%"},
      {"measurement": "inhibition", "setting": "[3]", "result": 1.8, "unit": "%"}
    ]},
    {"compound": "CCN(CC)CCCN(Cc1ccc(-c2ccc(C(F)(F)F)cc2)cc1)C(=O)Cn1c(SCc2cccc(F)c2F)cc(=O)c2ccccc21", "values": [
      {"measurement": "inhibition", "setting": "[1]", "result": 2.74, "unit": "%"},
      {"measurement": "inhibition", "setting": "[2]", "result": 2.63, "unit": "%"},
      {"measurement": "inhibition", "setting": "[3]", "result": 2.46, "unit": "%"}
    ]},
    {"compound": "CC(C)NCc1cccc(-c2cccc(NC(=O)c3cccc(Cl)c3)c2)c1", "values": [
      {"measurement": "inhibition", "setting": "[1]", "result": -0.03, "unit": "%"},
      {"measurement": "inhibition", "setting": "[2]", "result": 0.9, "unit": "%"},
      {"measurement": "inhibition", "setting": "[3]", "result": 4.05, "unit": "%"}
    ]},
    {"compound": "CC(C)c1ccc(NC(=O)c2ccc(CN3CCCN(Cc4cccc(Cl)c4)CC3)cc2)cc1", "values": [
      {"measurement": "inhibition", "setting": "[1]", "result": 0.69, "unit": "%"},
      {"measurement": "inhibition", "setting": "[2]", "result": 1.46, "unit": "%"},
      {"measurement": "inhibition", "setting": "[3]", "result": 1.59, "unit": "%"}
    ]},
    {"compound": "CN(C)CCNCc1ncsc1-c1ccc2c(Nc3ccc(F)cc3Cl)ccnc2c1", "values": [
      {"measurement": "inhibition", "setting": "[1]", "result": 3.88, "unit": "%"},
      {"measurement": "inhibition", "setting": "[2]", "result": 4.3, "unit": "%"},
      {"measurement": "inhibition", "setting": "[3]", "result": 4.59, "unit": "%"}
    ]},
    {"compound": "CCCCCN1CCC(NS(=O)(=O)c2cccc(C(=O)Nc3ccc(C(F)(F)F)cc3)c2)C1", "note": "(stereo not drawn)", "values": [
      {"measurement": "inhibition", "setting": "[1]", "result": 1.64, "unit": "%"},
      {"measurement": "inhibition", "setting": "[2]", "result": 1.94, "unit": "%"},
      {"measurement": "inhibition", "setting": "[3]", "result": 1.9, "unit": "%"}
    ]},
    {"compound": "CCc1ccc(NC(=O)c2ccc(CN3CCCN(Cc4cccc(Cl)c4)CC3)cc2)cc1", "values": [
      {"measurement": "inhibition", "setting": "[1]", "result": 1.47, "unit": "%"},
      {"measurement": "inhibition", "setting": "[2]", "result": 2.69, "unit": "%"},
      {"measurement": "inhibition", "setting": "[3]", "result": 2.29, "unit": "%"}
    ]},
    {"compound": "O=S(=O)(Nc1cc2c(cc1OCc1ccccc1)CCN(C1CCC1)CC2)c1ccc(-c2ccc(Cl)cc2)cc1", "values": [
      {"measurement": "inhibition", "setting": "[1]", "result": 1.72, "unit": "%"},
      {"measurement": "inhibition", "setting": "[2]", "result": 2.61, "unit": "%"},
      {"measurement": "inhibition", "setting": "[3]", "result": -1.11, "unit": "%"}
    ]},
    {"compound": "COc1cccc(OC2CCN(C(=O)c3ccc(-c4ccc(N5CCCC5=O)cc4C)cc3)CC2)c1", "values": [
      {"measurement": "inhibition", "setting": "[1]", "result": 1.4, "unit": "%"},
      {"measurement": "inhibition", "setting": "[2]", "result": 0.88, "unit": "%"},
      {"measurement": "inhibition", "setting": "[3]", "result": 3.06, "unit": "%"}
    ]},
    {"compound": "O=C(Nc1cccc(OC2CCN(Cc3ccccc3)CC2)c1)c1ccc([N+](=O)[O-])cc1", "values": [
      {"measurement": "inhibition", "setting": "[1]", "result": 4.89, "unit": "%"},
      {"measurement": "inhibition", "setting": "[2]", "result": 4.94, "unit": "%"},
      {"measurement": "inhibition", "setting": "[3]", "result": 4.55, "unit": "%"}
    ]},
    {"compound": "COc1ccc2nccc(N(C)CC3(O)CCN(CCc4ccc5c(c4)OCCO5)CC3)c2n1", "values": [
      {"measurement": "inhibition", "setting": "[1]", "result": 0.49, "unit": "%"},
      {"measurement": "inhibition", "setting": "[2]", "result": 0.73, "unit": "%"},
      {"measurement": "inhibition", "setting": "[3]", "result": 2.16, "unit": "%"}
    ]},
    {"compound": "CC(C)C(=O)NC(c1ccc(N(C)C)cc1)c1cc(Cl)c2cccnc2c1O", "note": "(stereo not drawn)", "values": [
      {"measurement": "inhibition", "setting": "[1]", "result": 3.89, "unit": "%"},
      {"measurement": "inhibition", "setting": "[2]", "result": 4.2, "unit": "%"},
      {"measurement": "inhibition", "setting": "[3]", "result": 1.29, "unit": "%"}
    ]},
    {"compound": "Cc1c(C(=O)N(C)C)sc2c1c(=O)n(Cc1ccccc1)c(=O)n2CC(=O)Nc1ccccc1F", "values": [
      {"measurement": "inhibition", "setting": "[1]", "result": 2.21, "unit": "%"},
      {"measurement": "inhibition", "setting": "[2]", "result": 3.39, "unit": "%"},
      {"measurement": "inhibition", "setting": "[3]", "result": 1.57, "unit": "%"}
    ]},
    {"compound": "O[C@@H](c1cc(C(F)(F)F)nc2c(C(F)(F)F)cccc12)[C@H]1CCCCN1", "values": [
      {"measurement": "inhibition", "setting": "[1]", "result": "13.6% and 1.21%"},
      {"measurement": "inhibition", "setting": "[2]", "result": "8.31% and 0.88%"},
      {"measurement": "inhibition", "setting": "[3]", "result": "7.19% and 1.05%"}
    ]},
    {"compound": "OCCC1CCN(Cc2ccc(-c3ccc(-c4nc5ccccc5[nH]4)cc3)cc2)CC1", "values": [
      {"measurement": "inhibition", "setting": "[1]", "result": 8.45, "unit": "%"},
      {"measurement": "inhibition", "setting": "[2]", "result": 5.85, "unit": "%"},
      {"measurement": "inhibition", "setting": "[3]", "result": 5.76, "unit": "%"}
    ]},
    {"compound": "O=C(c1cccc(-c2cccc(-c3nc4cc(C(F)(F)F)ccc4[nH]3)c2)c1)N1CCCCC1CN1CCC(O)C1", "note": "(stereo not drawn)", "values": [
      {"measurement": "inhibition", "setting": "[1]", "result": -0.81, "unit": "%"},
      {"measurement": "inhibition", "setting": "[2]", "result": -0.87, "unit": "%"},
      {"measurement": "inhibition", "setting": "[3]", "result": -1.32, "unit": "%"}
    ]}
  ]
}
